According to PubChem BioAssay AID1240 (Sanford-Burnham Center for Chemical Genomics, 2008):
The whole screen tested about 50,000 compounds, of which about 800 (1.6%) showed an effect of 50% or more. Many of the other results were omitted from the sample, so strong results are more common in it than they were.

biological target: Bcl-2-like protein 10 (Homo sapiens) (UniProt Q9HD36); experiment: Phenotype converters, Bcl-B/TR3 peptide binding displacement, primary biochemical FP (AID 1240); settings: GST-Bcl-B / FITC-TR3 peptide fluorescence polarization; stronger effect = higher value; compound at 3.75 mg/L;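 note: 0% = Bcl-B with tracer peptide and DMSO and 100% = tracer peptide lacking Bcl-B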
Sequence (Q9HD36 whole entry, looked up): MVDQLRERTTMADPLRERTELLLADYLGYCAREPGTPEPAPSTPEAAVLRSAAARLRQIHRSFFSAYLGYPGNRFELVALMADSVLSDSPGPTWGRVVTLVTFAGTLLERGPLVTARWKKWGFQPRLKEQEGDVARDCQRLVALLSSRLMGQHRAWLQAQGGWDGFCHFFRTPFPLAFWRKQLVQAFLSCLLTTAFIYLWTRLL

| Structure (SMILES) | displacement |
| --- | --- |
| O=C(Nc1ccc(NC(=O)c2ccc([N+](=O)[O-])cc2Cl)cc1Cl)c1ccco1 | -2% |
| CC(=O)NC(NC(C)=O)c1ccc(F)cc1 | -2.4% |
| NC(=O)c1cc(NC(=O)c2cc3ccccc3cc2O)cc(C(N)=O)c1 | -4.2% |
| C#CCn1cc(/C=C(/C#N)C(=O)Nc2ccc(OCC)cc2)c2ccccc21 | 5.9% |
| COc1ccc(/C=C2/C(=O)ON=C2c2ccccc2)cc1 | 13.6% |
| CC(=O)CC(c1ccccc1)S(=O)(=O)c1ccccc1C (stereo not drawn) | 0.2% |
| O=C1CC(N(Cc2ccc3c(c2)OCO3)C(=O)c2ccc(Cl)cc2)C(=O)N1c1ccc(F)cc1 (stereo not drawn) | -2.2% |
| CCc1ccc(-n2c(C)cc(/C=C3/SC(=S)NC3=O)c2C)cc1 | 63% |
| CC(=O)n1cc(/C=C2\Sc3ccccc3C2=O)c(-c2ccccc2)n1 | 145% |
| Cc1cc([N+](=O)[O-])ccc1-c1ccc(C(=O)Nc2ccc(Cl)cn2)o1 | 50.1% |
| COc1ccc(C2C(C(=O)OC(C)C)=C(C)N=c3s/c(=C\c4cc(OC)ccc4OC)c(=O)n32)cc1 (stereo not drawn) | 6.4% |
| O=C(N/N=C/c1cccnc1)c1ccco1 | 18.4% |
| COC(=O)c1ccccc1NC(=O)CSc1nnc(-c2cccc(F)c2)n1-c1ccccc1 | -1.1% |
| Nc1ccc(C(=O)Nc2cccc(O)c2)cc1 | 11.4% |
| CCOC(=O)c1cnn(-c2ccccc2)c1NC(=O)c1ccccc1 | 2.4% |
| COc1ccc(C2CC(C(F)(F)F)n3ncc(C(=O)Nc4ccc(F)cc4F)c3N2)cc1OC (stereo not drawn) | -1.7% |
| CCC1=NN2C(=N)/C(=C/c3cccc(OCc4ccccc4F)c3)C(=O)N=C2S1 | 6.1% |
| COc1cc(/C=C/c2cc(C(F)(F)F)[nH]c(=O)n2)ccc1O | 44.6% |
| O=C(Nc1cccc(-c2nc3cc(Cl)ccc3o2)c1)c1cccc([N+](=O)[O-])c1 | -3.3% |
| CCOC(=O)C1=CN(c2ccc(OCC)cc2)C=C(C(=O)OCC)C1c1ccccc1F | -12.6% |
| CC1(C)CC(=O)C(Sc2ccc([N+](=O)[O-])cc2)=C(O)C1 | 17% |
| CCOc1cc(/C=C2/C(=O)NC(=O)N(c3ccc(OC)cc3)C2=O)ccc1OCCOc1ccc([N+](=O)[O-])cc1 | -0.9% |

| Structure (SMILES) | displacement |
| --- | --- |
| COCCCNc1ccc2c3c(nc(=O)n2C)-c2ccccc2C(=O)c13 | 139% |
| CS(=O)(=O)N(CC(=O)Nc1ccc(Cl)cc1)c1ccc(Br)cc1 | 3.3% |
| Cc1ccc(/C=C(\C#N)c2nc(-c3cccc(Br)c3)cs2)o1 | 164% |
| O=C1OC(c2ccccc2F)=N/C1=C\c1ccc(Br)cc1 | 9% |
| COc1ccc(/C=C2\SC(=O)NC2=S)cc1 | 67.8% |
| Cc1ccc(CNC(=O)c2ccc([N+](=O)[O-])cc2Cl)cc1 | 0.9% |
| Cc1nc([N+](=O)[O-])cn1-c1cccc(O)c1 | 3% |
| O=C1/C(=C/C2CC=CCC2)SC(=S)N1C1CCS(=O)(=O)C1 (stereo not drawn) | 9.6% |
| CC1(C)NN(c2ccccc2)C(=S)N1c1ccccc1 | 9.6% |
| CCN(CC)c1ccc(/C=C2/C(=O)NN(c3ccc(C)cc3)C2=O)c(O)c1 | 23.1% |
| CCOc1ccc(C=Nc2ccc3c(c2)nc(C)n3C)cc1 | 6.5% |
| Nc1nnc(CCC(=O)c2ccccc2)s1 | 3.5% |
| Cc1ccc(S(=O)(=O)Nc2ccc(S(=O)(=O)N3CCCCC3)cc2)cc1[N+](=O)[O-] | -4% |
| O=c1c2c(nc3cc(-c4cccc(F)c4)[nH]n13)CCS2 | 9.2% |
| Cc1c(NC(=S)NC(=O)c2ccco2)cccc1-c1nc2ncccc2o1 | 9.2% |
| CCc1ccc(/C=C(/C#N)c2nc3ccc(C)cc3[nH]2)cc1 | 3.2% |
| O=C(CC1Nc2ccccc2NC1=O)Nc1ccc(Br)cc1 (stereo not drawn) | -5.1% |
| CCOC(=O)c1c(NC(=O)/C=C/c2cccs2)sc(C)c1C | 2.9% |
| N#C/C(=N\Nc1ccccc1F)c1nc(-c2ccccc2)cs1 | 7.2% |
| COc1ccc(Cc2nc(-c3ccc(Cl)cc3)no2)cc1OC | 1.1% |
| COc1cccc(/C=N/Nc2nc(-c3ccc(C)cc3)nc3ccccc23)c1O | 3.4% |
| COc1ccc(-c2cc(C(=O)Nc3nc4ccc(S(C)(=O)=O)cc4s3)c3ccccc3n2)cc1OC | 5% |

| Structure (SMILES) | displacement |
| --- | --- |
| O=C1OC(c2cccc(Cl)c2)=N/C1=C\c1ccccc1[N+](=O)[O-] | 7% |
| O=C1NC(=Nc2cccnc2)S/C1=C\c1ccc(F)cc1 | 3.5% |
| Brc1ccc(Nc2nc(-c3ccncc3)nc3ccccc23)cc1 | 44.4% |
| Cc1ccc2oc(-c3cc(N)ccc3O)nc2c1 | 5.4% |
| COc1ccc(C2CC(O)C(C)C(c3ccc(OC)cc3)N2)cc1 (stereo not drawn) | 7.8% |
| CCOc1cccc(C(=O)Nc2ccc(-c3nc4cc(Cl)ccc4o3)cc2)c1 | 81.3% |
| O=C1N=c2ccccc2=C1c1sc(Nc2cccc(Cl)c2Cl)nc1O | 15.8% |
| O=C1c2ccccc2-c2onc3c(N4CCN(c5ccccc5)CC4)ccc1c23 | -8.2% |
| O=C1c2ccccc2-c2onc3ccc(N4CCCCC4)c1c23 | 145% |
| Cc1c(Cl)cccc1N1C(=O)c2ccccc2C1=O | 7.1% |
| COc1cc(/C=C2\SC(=S)NC2=O)ccc1Oc1ccc([N+](=O)[O-])cn1 | 20.6% |
| O=C1OC(c2ccccc2Br)=N/C1=C\c1cc2c(cc1Cl)OCO2 | 116% |
| O=C(N/N=C/c1ccc([N+](=O)[O-])o1)c1ccc(Cl)c(Cl)c1 | 19% |
| O=C(NC1CCCCC1)c1ccc2nc3ccccc3nc2c1 | 81.5% |
| COc1ccc(OC)c(/C=N/NC(=O)CSc2ncccn2)c1 | 1.1% |
| COc1ccccc1NC(=O)c1cccc2c(Br)cccc12 | -5.4% |
| O=C(COc1ccccc1Cl)Nc1ccc2oc(-c3ccncc3)nc2c1 | 136% |
| COc1cccc(OCCNC(=O)c2cc(OC)c(OC)c(OC)c2)c1 | 11.6% |
| c1ccc(-c2cc(-c3cc(-c4ccccc4)on3)no2)cc1 | 2.6% |
| COc1ccc(NS(=O)(=O)c2cc(C)ccc2C)cc1 | 2% |
| O=C1OC(c2ccccc2F)=N/C1=C\c1cccc(I)c1 | -0.4% |
| COc1ccc(/C=c2\sc3nc(-c4ccccc4)nn3c2=O)cc1 | 77.5% |

| Structure (SMILES) | displacement |
| --- | --- |
| COc1ccc(CNC(=O)Cc2ccc(Br)cc2)cc1 | 0% |
| CCOC(=O)c1c(NC(=O)c2ccccc2)sc2c1CCC/C2=N/O | -0.2% |
| C=C1CC(C)OC(c2ccccc2O)C1 (stereo not drawn) | -4.4% |
| Cc1ccc2nc(SCc3ccc([N+](=O)[O-])cc3)nc(C)c2c1 | -7.5% |
| Cc1cc(/C=C2\C(=O)NC(=S)N(c3ccc(Cl)cc3)C2=O)c(C)n1C | 29.5% |
| CC(=O)NC1=NC(=O)/C(=C\c2ccc(I)o2)S1 | 20.2% |
| O=C(Nc1cccc(Br)c1)c1ccc([N+](=O)[O-])cc1 | 12.7% |
| Cc1cc(C=C2C(=O)NC(=O)NC2=O)c(C)n1-c1ccc(N2CCOCC2)cc1 | 126% |
| O=C(Nc1cccnc1)c1ccc(-c2ccc(Br)cc2)o1 | -5.1% |
| O=C1NC(=S)NC(=O)C1=Cc1ccccc1OS(=O)(=O)c1ccc([N+](=O)[O-])cc1 | -7.8% |
| COc1ccc(-c2noc(-c3ccc(C)c([N+](=O)[O-])c3)n2)cc1OC | 54.4% |
| O=C1NC(=O)c2ccc3c4c(ccc1c24)CC3 | 55.5% |
| O=C(NCc1ccc2c(c1)OCO2)c1ccccc1F | 14.1% |
| CN(C1CCS(=O)(=O)C1)S(=O)C12CC3CC(CC(C3)C1)C2 (stereo not drawn) | -4.8% |
| CC(=O)NC1=NC(=O)/C(=C\c2ccc(C(C)(C)C)cc2)S1 | 11.4% |
| O=C1CC(c2ccccc2)CC(O)=C1C=Nc1ccc(F)cc1 (stereo not drawn) | -1.2% |
| CC1(C)c2ccccc2N(CCO)C12C=Cc1cc(Br)ccc1O2 (stereo not drawn) | 7.8% |
| COc1ccc(/C=N\N2CCN(c3ccccc3)CC2)cc1 | -0.3% |
| Cc1ccccc1N1C(=O)NC(=O)/C(=C/c2cn(CC(=O)Nc3ccccc3)c3ccccc23)C1=O | 53.6% |
| CCOc1ccccc1NC(=O)C1CN(S(=O)(=O)c2ccccc2)CCN1S(=O)(=O)c1ccccc1 (stereo not drawn) | 11.2% |
| N#C/C(=C(/O)CO/N=C/c1ccccc1Cl)c1nc2ccccc2[nH]1 | 53.6% |
| CCOc1ccc(Cc2c(C)nc3c(C)cccc3c2Cl)cc1 | -5.7% |

| Structure (SMILES) | displacement |
| --- | --- |
| O=C1NC(=O)N(c2ccccc2Cl)C(=O)/C1=C\C=C\c1ccco1 | 15.6% |
| COc1cccc(N=Cc2c(O)n(-c3cc(OC)ccc3OC)c(=O)[nH]c2=O)c1 | -2% |
| COc1ccc(/C=C2/SC(=O)N(CNc3ccc(Br)cc3C)C2=O)c(OC)c1 | 31.7% |
| CN1CCN(C(=O)CCN2C(=O)c3cccc4cccc(c34)C2=O)CC1 | 18.2% |
| O=C(O)CN(c1ccccc1)S(=O)(=O)c1ccccc1[N+](=O)[O-] | 4.7% |
| C=C(NC(C)=O)C(=O)c1ccc([N+](=O)[O-])cc1 | 18.9% |
| O=C(Nc1ccc(-c2nc3ccccc3[nH]2)cc1)c1cccs1 | -7.9% |
| CS(=O)(=O)N(Cc1ccc(C(=O)Nc2ccc(CC#N)cc2)cc1)c1ccccc1 | -7% |
| COc1ccc(N2C(=O)/C(=C\c3ccc(OC)cc3OC)N=C2c2ccccc2)cc1 | 192% |
| Cc1cc(=O)oc2cc(OCc3ccc(F)cc3)c(Cl)cc12 | 16.8% |
| COc1ccc(C2=C/C(=C/c3ccccc3OC)C(=O)O2)cc1 | 85.1% |
| O=C1OC(c2ccc(NC(=O)C(F)(F)F)cc2)(c2ccc(NC(=O)C(F)(F)F)cc2)c2ccccc21 | 4.8% |
| COc1cc([N+](=O)[O-])ccc1-c1ccc(/C=C(/C#N)C(=O)Nc2cccc(Br)c2)o1 | 92.4% |
| Cc1ccc(-c2nc3ccccc3o2)cc1NC(=O)c1ccco1 | 3.1% |
| CCOC(=O)C(C(=O)OCC)C(C(=O)OCC)(C(=O)OCC)C(C(=O)OCC)C(=O)OCC | 2.1% |
| CCOc1cc(/C=C2\C(=O)NC(=O)N(c3ccc(Cl)cc3)C2=O)cc(Cl)c1OCC(=O)O | -2.8% |
| COc1ccc(/C=C/C(=O)O)cc1S(=O)(=O)NCc1ccccc1 | 7.2% |
| Cc1ccc(/C=C/C(=O)N2CCN(c3ccccc3)CC2)o1 | 3.6% |
| COc1ccc(/C=C2/SC(=O)N(CC(=O)Nc3ccc(C)c(C)c3)C2=O)cc1OC | 67% |
| COc1ccc(N(CC(=O)NC(C)c2ccccc2)S(=O)(=O)c2ccccc2)cc1 (stereo not drawn) | 5.7% |
